Screens from PubChem BioAssay.
Dicer inh – blocks human Dicer maturation of pre-miR-21. z-score at 25 µM. Q9UPY3. actives 6% (n = 47,000). cat-ELCCA pre-miR-21 Dicer processing, chemiluminescence; stronger effect = higher value. AID 1347074; in the data active = z-score above about 3, passing the limit was not always enough;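 note: higher signal means more uncleaved substrate so more Dicer inhibition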
Hits are given with their value; - = inactive; ! = repeats disagree. The entries come from a sample that favours hits as a whole.

SMILES	Dicer inh
COC(=O)CSc1cc(C)nc2ccccc12	-
CC1(C)C(=O)C2(CCCCC2)C(=O)OC1C(=O)c1ccc(Br)cc1 (centres undefined)	-
Fc1ccc(-c2nnc3ccc4ccccc4n23)cc1	-
CSc1nc2c(c(=O)n1C)C1(CCCC1)Cc1ccccc1-2	4.16
COc1ccc(C2OCC3(COC(C)=O)C(C)C=C(C)C2C3C)cc1 (centres undefined)	-
O=C1Nc2c(S(=O)(=O)N3CCOCC3)cc(S(=O)(=O)N3CCOCC3)c3cccc1c23	-
O=C(CSc1nc2ccccc2nc1N1CCCCC1)NCC1CCCO1 (centres undefined)	3.1
Cc1nn(C)c(NC(=O)c2ccccc2)c1Br	-
Cc1ccc(-c2cc(C(=O)O)c3ccccc3n2)s1	-
CC1=C(C(=O)Nc2cccc(C)n2)C(c2ccsc2)C2=C(CC(C)(C)CC2=O)N1 (centres undefined)	-
COc1ccccc1OCC(=O)O	-
O=C(c1cc2n(n1)C(C(F)(F)F)CC(c1ccco1)N2)N1CCN(c2ccccn2)CC1 (centres undefined)	-
CC(=O)OCC12COC(c3ccc(OC(C)=O)cc3)C(C(C)=CC1C)C2C (centres undefined)	3.4
CCOC(=O)/C(=C\Nc1cc(C(F)(F)F)cc(C(F)(F)F)c1)[N+](=O)[O-]	-
COc1cc2nc(-c3cccc(OC(C)=O)c3)oc(=O)c2cc1OC	-
C=CCSc1nnc2c3ccccc3n(CC=C)c2n1	3.2
CSC(=NC(C)(C)CO)Nc1c(C)cccc1C	4.8
CC(C)(C)NC(=S)NNC(=O)c1ccc(-c2ccc(Cl)cc2)s1	-
CC1=NN(c2ccccc2)C(=O)/C1=C1/SC(C(=O)c2cccs2)=NN1c1ccccc1	-
Cc1cccc(OCCSc2nc3ccccc3n2CCO)c1	5.6
CC1=C(C(=O)OCCOC(C)C)C(c2cccc(O)c2)C2=C(CC(c3cccs3)CC2=O)N1 (centres undefined)	-
COC(=O)C(C(=O)Nc1cc(C)on1)C1CCCC1 (centres undefined)	-
COc1cccc(N2C(=O)C3C(C2=O)C2(C)c4ccccc4C3(C)c3ccccc32)c1 (centres undefined)	-
Cn1c(=O)n(CC(=O)O)c(=O)c2c1nc1n2CCN1c1ccc(F)cc1	5.4
O=C(Nc1csc(C(F)(F)F)c1-c1ccccc1)C(Cl)(Cl)Cl	-
SMILES	Dicer inh
O=[N+]([O-])c1cccnc1Oc1ccc(Oc2ncccc2[N+](=O)[O-])c(-c2ccccc2)c1	-
Cc1cc([N+](=O)[O-])nn1CC(=O)Nc1cnc2ccccc2c1	3.5
COc1nccnc1NS(=O)(=O)c1ccc(NCc2cc(Cl)ccc2O)cc1	3.7
C=C1SC(Nc2ccc(C)cc2C)=NC12CCCCC2	-
FC(F)(F)c1cccc(NC(=S)N2CCc3ccccc3C2)c1	-
CC(C)c1ccc(N2C(=O)CC(N3CCN(Cc4ccc5c(c4)OCO5)CC3)C2=O)cc1 (centres undefined)	-
CC(C)OC(=O)Nc1cnccc1C(F)(F)F	-
Cc1ccc(S(=O)(=O)N2CCC(CC3CCN(S(=O)(=O)c4ccc(C)cc4)CC3)CC2)cc1	-
FC(F)(F)c1ccnc(NC2CCN(Cc3ccccc3)CC2)n1	-
Cc1ccc2c(c1)c(C)c(C)n2CC(O)CN1CCCCC1C (centres undefined)	3.6
CCOc1ccc(C2C3=C(CC(C)(C)CC3=O)Nc3nc(-c4ccc(OC)cc4)nn32)cc1 (centres undefined)	-
c1ccc2c(c1)nc1n2CN(CCCN2CCOCC2)CN1CC1CCCO1 (centres undefined)	-
COCCCn1c2c(c(=O)[nH]c1=O)C(c1ccc(F)cc1)C1=C(N2)c2ccccc2C1=O (centres undefined)	-
C/C(=C1\N=C(c2ccccc2)OC1=O)N(C)C	-
CCOC(=O)c1ccc(Oc2sccc2[N+](=O)[O-])cc1	3.4
COC(=O)C1=C(C(=O)OC)SC(=C2C(=S)C(C)(C)N3C(=O)C(=O)c4c(C)c(C)cc2c43)S1	-
O=c1[nH]c(-c2ccccc2)nc2c1oc1ccccc12	-
CCCC1/C(=N\O)CC(c2ccccc2)NC1c1ccccc1 (centres undefined)	-
CN(C)/C=C/C=c1/c(=O)c2cccc3cccc1c32	3.7
CCOC(=O)c1oc2cccc(OC(C)=O)c2c1C	5.7
CCOC(=O)NC(=O)/C(C#N)=C/c1ccc(N(C)C)cc1	3.4
Cn1c(=O)c(NCc2ccccc2)c2c3c(cccc31)C(=O)c1ccccc1-2	-
CC(=O)Nc1nc(NC(C)=O)nc(-c2ccccc2C)n1	-
O=C(/C=C/Nc1ccc(Cl)cc1Cl)C(F)(F)F	-
COc1ccc(S(=O)(=O)N2CCN(C)CC2)cc1C	4.03
SMILES	Dicer inh
Cc1ccc(-n2cccc2)c(NC(=S)NC(=O)c2ccccc2)c1	-
CC(C)(C)OC(=O)/C(C#N)=C/C1CCCCC1	-
COC(=O)C1C2C=CC3(CN(c4ccc(Cl)cc4)C(=O)C13)O2 (centres undefined)	-
C=CCOC(=O)c1sc(N2C(=O)c3oc4ccc(F)cc4c(=O)c3C2c2cccc(O)c2)nc1C (centres undefined)	-
CCOc1ccc(C2C(C(=O)OC(C)C)=C(C)Nc3nc4ccccc4n32)cc1 (centres undefined)	-
N#Cc1cccc(S(=O)(=O)N2CCN(c3cc(C(F)(F)F)nc4ccccc34)CC2)c1	-
COc1ccc(N/C=C\C(=S)c2ccc(OC)cc2)cc1	-
O=c1sc2ccccc2c(NCCCN2CCOCC2)c1[N+](=O)[O-]	-
CCCS(=O)(=O)c1csc(C(=O)OC)c1NNC(=O)C(C)C	-
Nc1ccccc1CC(c1c[nH]c2ccccc12)c1c[nH]c2ccccc12	4.8
Cn1c(=O)c2c3nc4ccc([N+](=O)[O-])cc4cc3c(=O)n(-c3ccccc3)c2n(C)c1=O	-
Cc1cc(NS(=O)(=O)c2ccc(Cl)cc2)no1	-
Cn1c(=O)n(CCCOc2ccc(Cl)cc2)c2ccccc21	-
O=C(NCc1ccc2c(c1)OCO2)N1CCOCC1	-
Cc1ccc(S(=O)(=O)NCCCN(C)C)c(C)c1F	-
COc1cc2c(cc1OC)C(c1ccc(F)cc1)CC(=O)N2 (centres undefined)	-
COc1cc(S(=O)(=O)Nc2ccccn2)ccc1Br	-
Cc1cc(C)c(S(=O)(=O)Nc2cccc3ccc(C)nc23)c(C)c1	-
O=C1OC(c2ccccc2)=N/C1=C/c1ccc([N+](=O)[O-])s1	-
O=C(Nc1ccc(O)cc1)c1cc2nc3c(c(C(F)(F)F)n2n1)CCc1ccccc1-3	3.2
COc1ccc(NC2=NS(=O)(=O)c3ccccc32)c(OC)c1	-
Cc1ccc(NC(=O)Nc2ccc(C(F)(F)F)cn2)cc1Cl	-
N#CC1=C(N)Oc2ccc3ccccc3c2C1c1ccccc1Cl (centres undefined)	-
Cc1cc(C)c(CSCCNC2=CC(=O)CC(c3ccc(Cl)cc3)C2)c(C)c1 (centres undefined)	-
COc1ccc(OC)c(C(=O)c2ccc(N)cc2)c1	-
SMILES	Dicer inh
O=C(CSc1ncc(-c2ccc(Cl)cc2)o1)c1ccc(Cl)cc1	-
O=c1[nH]nc(Sc2ncccc2C(F)(F)F)n1C1CCCCC1	-
Cc1cc(-c2nc(C)c(C(=O)NNC(=O)Nc3ccc(Cl)cc3Cl)s2)no1	3.1
O=S(=O)(Nc1cccc2cccnc12)c1ccccc1	7.7
Cc1ccc(CNc2nc3c(c(=O)[nH]c(=O)n3C)n2CC(O)COC(C)C)cc1 (centres undefined)	-
COc1ccc(OC)c(NC(=O)CSc2nc3ccccc3nc2N2CCCC2)c1	-
